Screens: PubChem BioAssay, National Center for Advancing Translational Sciences (NCATS)
TGFb SMAD3 inh = blocks TGF-b signaling; HepG2 CAGA-GFP TGF-b/SMAD3 reporter, GFP fluorescence, 18 h; TGF-beta stimulated, 500 pg/mL final; Potency, µM (titrated, usually from 46.1 µM), most hits filed as inhibitors; hit rate 1.2% among 410,000; AID 588855; note: nearly all actives have a fitted effect of over 65% in size
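Cell-based qHTS in HEPG2 carrying a CAGA-GFP Smad reporter; compounds added before 500 pg/mL final TGF-beta, 18 h incubation at 37 degrees C, GFP fluorescence quantified per cell by imaging cytometry.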
TDP1 block = TDP1 (human) enzyme inhibition; Potency, µM (titrated, usually from 130 µM), usual class: inhibitors; hit rate 0.28% among 350,000; recombinant TDP1, AlphaScreen DNA substrate cleavage; AID 485290; note: nearly all actives have a fitted effect of over 40% in size
Target sequence (Q9NUW8 whole entry, looked up): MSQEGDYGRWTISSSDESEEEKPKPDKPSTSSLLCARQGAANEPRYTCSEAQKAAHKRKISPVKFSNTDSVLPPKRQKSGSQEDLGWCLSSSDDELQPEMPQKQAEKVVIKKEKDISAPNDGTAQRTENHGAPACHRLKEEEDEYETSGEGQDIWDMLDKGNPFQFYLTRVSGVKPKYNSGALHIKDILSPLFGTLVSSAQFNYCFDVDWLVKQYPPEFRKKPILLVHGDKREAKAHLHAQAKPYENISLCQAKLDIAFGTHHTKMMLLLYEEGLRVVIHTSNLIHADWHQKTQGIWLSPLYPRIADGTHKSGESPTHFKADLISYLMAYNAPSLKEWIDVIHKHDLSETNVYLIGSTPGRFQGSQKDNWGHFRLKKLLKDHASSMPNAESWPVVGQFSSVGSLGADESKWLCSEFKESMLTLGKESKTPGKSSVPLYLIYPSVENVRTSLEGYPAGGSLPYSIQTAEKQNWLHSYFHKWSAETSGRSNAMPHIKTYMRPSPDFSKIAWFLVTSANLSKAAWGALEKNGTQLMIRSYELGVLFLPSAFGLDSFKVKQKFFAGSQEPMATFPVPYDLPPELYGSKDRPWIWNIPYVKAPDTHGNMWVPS
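Here, a 5' biotin and 3' phosphotyrosine-FITC DNA oligonucleotide reports Tdp1 activity: intact substrate bridges AlphaScreen beads, while cleavage leaves a 3' phosphate and drops signal. All incubations at room temperature.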
IL1B secr inh = blocks inflammasome-driven IL-1 beta release; hit rate 4.7% among 360,000; THP-1 LPS/ATP IL-1B secretion, AlphaLISA, 16 h; active compounds read low; activity change, % at 57.5 µM; in the data active = activity change below about -50%; inconclusive = mostly about -30% to -49%
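Secreted IL-1B measured by AlphaLISA bead assay after 16 h compound exposure of THP-1 cells; compounds (final up to 57.5 uM) added 1 h before LPS (250 ng/mL) and ATP (1.25 mM) stimulation; lower signal means less secretion.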
DT40 TDP1 no CPT = qHTS for Inhibitors of human tyrosyl-DNA phosphodiesterase 1 (TDP1): qHTS in cells in absence of CPT. DT40 Tdp1-/- hTDP1 cells, no CPT, ATP luminescence, 48 h. Potency, µM (series often up to 46.2 µM), hits mostly inhibitors. hit rate 15% among 420,000; note: nearly all actives have a fitted effect of over 55% in size
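Chicken DT40 Tdp1-/- cells complemented with human TDP1, screened without camptothecin (DMSO vehicle only), 400 cells/well. Compounds pin-transferred, cells incubated at 37 °C for at least 48 hr. Growth read as ATP-dependent luminescence (CellTiter-Glo, 30 min at RT).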
HepG2 tox = counter-screen for TGF-b inhibitors: cytotoxicity in HepG2 cells; Potency, µM (doses to about 46.1 µM), most hits filed as cytotoxic; hit rate 0.76% among 410,000; HepG2 CAGA-GFP viability, ATP luminescence, 18 h
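HepG2 CAGA-GFP cells (1000/well, DMEM with 1% FBS) received compound, then TGF-beta at 500 pg/mL final, and were incubated 18 hours at 37 degrees C. Viability was read by CellTiter-Glo luminescence. Media-only wells were set as complete cell-killing and DMSO as no toxicity.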
DT40 TDP1 CPT = DT40-hTDP1 cell growth loss with CPT. Potency, µM (doses to about 46.2 µM), most hits filed as inhibitors. hit rate 12% among 420,000. chicken DT40 Tdp1-/-;hTDP1 cells + 20 nM CPT, ATP luminescence, 48 h. AID 686979; note: nearly all actives have a fitted effect of over 55% in size
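Chicken DT40 Tdp1-/- cells complemented with human TDP1, 400 cells/well, exposed to compounds plus 20 nM camptothecin for at least 48 h at 37 C; viability read as ATP content by CellTiter-Glo luminescence.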
Numbers stand for hits; [ ] = dose if it differs, or a comment. Most compounds without a hit are left out; they make up all but 19% or so of the library. Unless noted, calls come from the whole dose curve; as a rule, active = well fitted curve in the direction sought with a large enough effect; inconclusive = small, poorly fitted or top-dose-only effect, or another doubt; inactive = no such curve, though single readings can be large; an effect the other way counts as inactive or inconclusive.

For CN(C)/N=C/c1ccc(Sc2ccc([N+](=O)[O-])cc2[N+](=O)[O-])o1 the results were TGFb SMAD3 inh inactive, TDP1 block inactive, IL1B secr inh inactive, DT40 TDP1 no CPT 23µM, HepG2 tox inactive and DT40 TDP1 CPT inconclusive.
`Nc1ccn([C@@H]2O[C@H](CNC(=O)[C@@H](Cc3cccnc3)NC=O)[C@@H](O)[C@H]2O)c(=O)n1` gave TGFb SMAD3 inh inactive, IL1B secr inh inactive, DT40 TDP1 no CPT inactive, HepG2 tox inactive and DT40 TDP1 CPT inactive.
Screening CC(C)(C)NC(=S)NNC(=O)c1cccc(Br)c1 returned TGFb SMAD3 inh inconclusive, TDP1 block inactive, IL1B secr inh inactive, DT40 TDP1 no CPT 6.51µM, HepG2 tox inactive and DT40 TDP1 CPT 5.8µM.
For CCCCN(CC)CCNC(=O)c1c(C)oc2ncnc(N3CCOCC3)c12 the results were TGFb SMAD3 inh inactive, TDP1 block inactive, DT40 TDP1 no CPT inactive, HepG2 tox inactive and DT40 TDP1 CPT inactive.
For CCC1CCCCN1C(=O)CSc1nc(-c2ccc(OC)c(OC)c2)cc(C(F)(F)F)n1 (stereo unspecified) the results were TGFb SMAD3 inh inactive, TDP1 block inactive, DT40 TDP1 no CPT 23µM, HepG2 tox inactive and DT40 TDP1 CPT inconclusive.
`O=C(Nc1ccc(C(F)(F)F)cc1)c1cc(S(=O)(=O)NC2CCCCCC2)ccc1F` gave TGFb SMAD3 inh inconclusive, TDP1 block inactive, DT40 TDP1 no CPT inconclusive, HepG2 tox 11.2µM and DT40 TDP1 CPT 20.6µM.
Screening Cn1c(SCc2cnc(-c3ccccc3)s2)nnc1C1COc2ccccc2O1 (stereo unspecified) returned TGFb SMAD3 inh inactive, TDP1 block inactive, IL1B secr inh inactive, DT40 TDP1 no CPT inactive, HepG2 tox inactive and DT40 TDP1 CPT inactive.
For O=Cc1c(SCCO)nc2ccccn2c1=O the results were TGFb SMAD3 inh inactive, TDP1 block inactive, IL1B secr inh inactive, DT40 TDP1 no CPT inactive, HepG2 tox inactive and DT40 TDP1 CPT inactive.
For CC(C)(CSc1ncccn1)NS(=O)(=O)c1ccccc1 the results were TGFb SMAD3 inh inactive, TDP1 block inactive, IL1B secr inh inactive, DT40 TDP1 no CPT inactive, HepG2 tox inactive and DT40 TDP1 CPT inactive.
Screening CC(=O)NCCOc1nc(N(C)C)nc(N2CCCCC2)n1 returned TGFb SMAD3 inh inactive, TDP1 block inactive, IL1B secr inh inactive, DT40 TDP1 no CPT inactive, HepG2 tox inactive and DT40 TDP1 CPT inactive.
CCOC(=O)C(Cc1ccccc1)NC(=O)CCc1c(C)nc2ncnn2c1C (stereo unspecified) was read as TGFb SMAD3 inh inactive, TDP1 block inactive, IL1B secr inh inactive, DT40 TDP1 no CPT inactive, HepG2 tox inactive and DT40 TDP1 CPT inconclusive.
For Cc1ccc(-n2c(SCC(=O)N/N=C/c3ccc(C)s3)nnc2-c2ccccc2)cc1 the results were TGFb SMAD3 inh inactive, TDP1 block inactive, IL1B secr inh -57, DT40 TDP1 no CPT inconclusive, HepG2 tox inactive and DT40 TDP1 CPT inconclusive.
`Cc1cccc(C(C)C)c1NC(=O)C1CN(S(=O)(=O)c2ccccc2)CCN1S(=O)(=O)c1ccccc1` (stereo unspecified) gave TGFb SMAD3 inh inconclusive, TDP1 block inactive, IL1B secr inh inactive, DT40 TDP1 no CPT 18.4µM, HepG2 tox inactive and DT40 TDP1 CPT 25.9µM.
Screening COc1ccccc1-n1cc(CN2CCC3(CCC(CNC(=O)c4ccccc4)O3)CC2)cn1 (stereo unspecified) returned DT40 TDP1 no CPT inactive and DT40 TDP1 CPT inactive[9.04 µM].
Screening NNC(=O)C(C(=O)OCc1ccccc1)c1ccccc1 (stereo unspecified) returned TDP1 block inactive.
For N#CCCn1c(=O)c(-c2ccc(F)cc2)nc2cnc(Oc3cccc(Cl)c3)nc21 the results were DT40 TDP1 no CPT inactive and DT40 TDP1 CPT inactive.
`COC(CNC(=O)C1CC(=O)N(CCc2ccc(C)cc2)C1)OC` (stereo unspecified) gave TGFb SMAD3 inh inactive, IL1B secr inh inactive, DT40 TDP1 no CPT inactive, HepG2 tox inactive and DT40 TDP1 CPT inactive.
CC(C)CCNC(=S)Nc1ccccn1 was read as TGFb SMAD3 inh inconclusive, TDP1 block inactive, IL1B secr inh inactive, DT40 TDP1 no CPT 23µM, HepG2 tox inactive and DT40 TDP1 CPT inconclusive.
Screening COc1ccc(S(=O)(=O)n2nc(C)c(S(=O)(=O)N3CCC(C)CC3)c2C)cc1OC returned TGFb SMAD3 inh inactive, TDP1 block inactive, DT40 TDP1 no CPT inactive, HepG2 tox inactive and DT40 TDP1 CPT inactive.
Cc1cccc(Nc2ncnc(N)c2[N+](=O)[O-])n1 was read as TGFb SMAD3 inh inactive, TDP1 block inactive, IL1B secr inh inactive, DT40 TDP1 no CPT 16.4µM, HepG2 tox inactive and DT40 TDP1 CPT 9.2µM.
Cc1ccccc1NC(=O)C1CCN(C(=O)c2cnn(-c3ccccc3)c2-n2cccc2)CC1 was read as TGFb SMAD3 inh inactive, TDP1 block inactive, DT40 TDP1 no CPT 16.4µM, HepG2 tox inactive and DT40 TDP1 CPT inconclusive.
For Cc1cccc(Cc2cnc(NC(=O)C3=NCCN3)s2)c1 the results were TGFb SMAD3 inh inconclusive, TDP1 block inactive, IL1B secr inh inactive, DT40 TDP1 no CPT 23.1µM, HepG2 tox inactive and DT40 TDP1 CPT inactive.
Cc1cccc(NC(=O)CSc2nc3ccc(NC(=O)c4ccco4)cc3s2)c1 was read as TGFb SMAD3 inh inactive, TDP1 block inactive, DT40 TDP1 no CPT 2.59µM, HepG2 tox inactive and DT40 TDP1 CPT 10.3µM.
For COC(C[C@@H]1O[C@H]1C(=O)COCc1ccccc1)OC the results were TGFb SMAD3 inh inactive, IL1B secr inh inactive, DT40 TDP1 no CPT 20.6µM, HepG2 tox inactive and DT40 TDP1 CPT 16.4µM.
Screening COc1cc(OC)cc(C(=O)Nc2cccc(NC(=O)c3cccs3)c2)c1 returned TGFb SMAD3 inh inactive, IL1B secr inh inactive, DT40 TDP1 no CPT inconclusive, HepG2 tox inactive and DT40 TDP1 CPT inconclusive.
Screening Cc1ccc(NC(=O)NCC2CCN(Cc3cccc(Cl)c3)CC2)c(Cl)c1 returned TGFb SMAD3 inh inactive, TDP1 block inactive, IL1B secr inh -51, DT40 TDP1 no CPT inactive, HepG2 tox inactive and DT40 TDP1 CPT inconclusive.
CC(C)C[C@H](NC(=O)c1[nH]cnc1C(=O)N[C@@H](C)C(=O)OCc1ccccc1)C(=O)OCc1ccccc1 was read as TGFb SMAD3 inh inconclusive, TDP1 block inactive, IL1B secr inh inactive, DT40 TDP1 no CPT inconclusive, HepG2 tox inactive and DT40 TDP1 CPT inconclusive.
`Cc1ccc(S(=O)(=O)N(Cc2c(F)cccc2Cl)C(=O)N2CCN(C)CC2)cc1` gave TGFb SMAD3 inh inactive, TDP1 block inactive, IL1B secr inh inactive, DT40 TDP1 no CPT inactive, HepG2 tox inactive and DT40 TDP1 CPT inactive.
Nc1c(-c2nc(-c3ccc(Cl)cc3)cs2)c2ccccn2c1C(=O)c1ccc2c(c1)OCO2 was read as TGFb SMAD3 inh inactive, TDP1 block inactive, DT40 TDP1 no CPT inactive, HepG2 tox inactive and DT40 TDP1 CPT inactive.
